Measured values reported in paper PMC12136788.
Positions count from the first letter of the chain named. In all, about 24,000 sequences were measured (“enrichment r”: median about 0.99, highest 2% from about 3.7 on). Shown is part of a subset that was picked to be rich in the highest values.

T1: UNK ZnF1-3 (human, UniProt Q9C0B0 31-174)
T1 sequence: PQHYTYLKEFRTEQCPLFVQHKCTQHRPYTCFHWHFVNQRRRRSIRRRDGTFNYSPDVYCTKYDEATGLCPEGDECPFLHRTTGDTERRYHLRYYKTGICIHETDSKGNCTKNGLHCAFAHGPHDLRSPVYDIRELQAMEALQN

B1: 27821128_27827609_1759_CDS_ENSMUSG00000022263_ENSMUST00000090247|mouse|control|control (ssRNA)
RNA: GGGAGUUCUACAGUCCGACGAUCGCCCUGGUGAUGAUGAAUGGCGUCUUCCAGGUCCUGCAGCUCCGAGGGAAGGUCUACUUCACCACAGGCCUUACACCACGAGUCCACGUUGCUCAUGUACUUCUCAGCCUUCUGGUGAAACAACAGAGGAUUGAGCAUCA
B2: chr8:21961785:21961786:+_ENSG00000158863_ENST00000289921|hu_hu|FALSE|FALSE (ssRNA)
RNA: GGGAGUUCUACAGUCCGACGAUCGCACUGAGGAGAGGGGAGGGUCUGUGACUCCCAAACCCUCGAAUAUUUUAUGAAUCUAAGAGUCCAGACGCAGUUCAUCCACGGAGAUCUGCGCCCCGUCCACACCAACACCCACGUUUGCAACAGAGGAUUGAGCAUCA
B3: chr2:216981417:216981418:+_ENSG00000079246_ENST00000392132|hu_hu|hu_hu_hu_mus_True|8_48 (ssRNA)
RNA: GGGAGUUCUACAGUCCGACGAUCCUGAUACUGGUCCUUGCCAGCAAGGGCAUUAUCAGUGCCAUCUGUGCCAUAGAGGACUAACGCAAUCUCAUCCUUGCUCUCCGAAAAUACCUGUCGUUGGACAAACAUGGUUAUCACUUUCAACAGAGGAUUGAGCAUCA
B4: chr7:65705844:65705845:+_ENSG00000169902_ENST00000304842|hu_mus|hu_hu_hu_mus_False|18_108 (ssRNA)
RNA: GGGAGUUCUACAGUCCGACGAUCAAAAGGAUCUUUAUUACAUAAAUAAGGUGCCGGCUCCCCAUGUUUAACAAUGACCUCCAGAAGGAAGGCUUGCAUGGCAGAAUCUAGCACUUCAUCAGUAACACCCGCCUCAUCCAAGCGCAACAGAGGAUUGAGCAUCA
B5: chr18:43795804:43795805:+_ENSG00000152242_ENST00000321319|hu_hu|FALSE|FALSE (ssRNA)
RNA: GGGAGUUCUACAGUCCGACGAUCCUCCUCCAUCUUCAUUUCAGAAUUUCAAGUUAAAUCAUGGAGUAGAGUCUAGGAAAUGAUAUCAAAGAUGCAACAGGAAAGCAACCUGCGCUCCGCGGCGACUCCGUGCCUUCUCGCUCGCAACAGAGGAUUGAGCAUCA
B6: chr11:100882373:100882374:+_ENSMUSG00000019302_ENSMUST00000044721|mus_mus|mus_mus_mus_hu_True|38_108 (ssRNA)
RNA: GGGAGUUCUACAGUCCGACGAUCUUCCUGGUUAGUGUUGAUUUCCUUCAGUUCAUUUUCAAUCUUCUCAAAAUUGGCCUCUAAGUCAAUCAUGUCCCGAGGGAAGGGAACCUCUGGGUUUUCACCGGUGUCCAUAAUCGGAAUCAACAGAGGAUUGAGCAUCA
B7: chr1:46159212:46159213:+_ENSG00000159596_ENST00000372025|hu_mus|hu_hu_hu_mus_True|28_48 (ssRNA)
RNA: GGGAGUUCUACAGUCCGACGAUCUCUGAUCCCUCCCAAGAAAGCUAGGAAACCGGCUCCAUAAGCCAUCUGAGUGAAAGCUAGGACGGGAAUAUAAGACUUUGUUAUCAGCAUGACAAGUGGGGGAGCAGUAAAGGGGAUUAACAACAGAGGAUUGAGCAUCA
B8: chr9:122046315:122046316:+_ENSMUSG00000038145_ENSMUST00000120173|mus_hu|FALSE|FALSE (ssRNA)
RNA: GGGAGUUCUACAGUCCGACGAUCUAGUUUGGUCUGGGUGUCAAUAACUUCAUAAAGGCGGACGAUGUUAGGAUGCUGCACUAGUUUCAUGCAUCUCACUUCCUGGAAAAGAUGACCAGUAGCUAGAGUGUCCAGUUUUGUCUUCAACAGAGGAUUGAGCAUCA
B9: chr1:46159212:46159213:+_ENSG00000159596_ENST00000372025|hu_mus|hu_hu_hu_mus_True|28_108 (ssRNA)
RNA: B7 RNA with U33A, A90G
B10: chr12:51141157:51141158:+_ENSG00000066084_ENST00000301180|hu_mus|FALSE|FALSE (ssRNA)
RNA: GGGAGUUCUACAGUCCGACGAUCUCAAAGAAAAGCAACAGAAAAUAAAAAAAAAAAAAGAAGUAGUCAUUACCAGAAGGAGGAAAAGACUAGAAGCCUGGGCAAGGCAUGAAGGUGUCUGCUGCAAUUUCAGUACUCGGGACACAACAGAGGAUUGAGCAUCA
B11: 104520116_104520236_3471_3pUTR_ENSMUSG00000027175_ENSMUST00000111118|mouse|control|control (ssRNA)
RNA: GGGAGUUCUACAGUCCGACGAUCAAGUUAAAAUUCCAGCCUAUGUGAAAAGAGAUACAAUUUAACACAGGUGACAGGACGCUCUGCUGUUAGUUUCCCUACAUCAAAGACUAUUCCAGUACAAUGAACAGGAGGGUUUGGAAGCAACAGAGGAUUGAGCAUCA
B12: chr1:46159212:46159213:+_ENSG00000159596_ENST00000372025|hu_mus|hu_hu_hu_mus_True|1_28 (ssRNA)
RNA: B7 RNA with A90G, A143G
B13: chr19:16212804:16212805:+_ENSG00000167460_ENST00000300933|hu_mus|hu_hu_hu_mus_False|88_108 (ssRNA)
RNA: GGGAGUUCUACAGUCCGACGAUCAACAAAUAUGCAAUGAAGGAAAGCAUCAAGGAUGAACAGCAUUAAAGCUCAGUCAGAAGGCACAUGGGCAACAAUGAUCACCCCAGCAUUCUCGCUUGGAAUGCUUAAAGACAAUCUGUUCAACAGAGGAUUGAGCAUCA
B14: chr1:46159212:46159213:+_ENSG00000159596_ENST00000372025|hu_mus|hu_hu_hu_mus_True|28_58 (ssRNA)
RNA: B7 RNA with G83A, G84U, C86U, A90G
B15: chr18:33597908:33597909:-_ENSMUSG00000042834_ENSMUST00000171533|mus_hu|motif|central (ssRNA)
RNA: GGGAGUUCUACAGUCCGACGAUCCAUCAAAAGAGUACAUGGAUAAAAUAUAGAGAUAUACAGACAAUUGAUGAACAUAAACGGCGGGGUUUGUUACAUCUAAAUGAAAAAAAAGGUGGGGGGGGGACUCUCAGCCUCUGCAAGCAACAGAGGAUUGAGCAUCA
B16: chr18:33597908:33597909:-_ENSMUSG00000042834_ENSMUST00000171533|mus_hu|FALSE|FALSE (ssRNA)
RNA: B15 RNA with G82U, G83A, G85U, G86A
B17: chr2:49628383:49628384:+_ENSMUSG00000026764_ENSMUST00000028102|mus_mus|FALSE|FALSE (ssRNA)
RNA: GGGAGUUCUACAGUCCGACGAUCUUGGUACUGACGGGGUUUGCAGACUUGCCCUGCAAAGGACCCCUCCAUCAGACUCCAAUAGCAGCCAACAGUGGCAACAACAUGAAACAAAGUGAACACAGGUAAACACAAAAUCAUCUUCAACAGAGGAUUGAGCAUCA
B18: chr16:94664806:94664807:+_ENSMUSG00000040785_ENSMUST00000117648|mus_mus|FALSE|FALSE (ssRNA)
RNA: GGGAGUUCUACAGUCCGACGAUCAUUAGGACUCUCAAAGUAUGCAGCGGCAUUUUCAUCUGCUCUGUUGCUGGCUACAAAAGAUGGCACCACUGGCAUGGAUCUUUGCAUUGGAUACUCAGAAGAAAUGUUGGCCAAAGGUGUCAACAGAGGAUUGAGCAUCA
B19: 15109990_15111016_889_CDS_ENSG00000179889_ENST00000396410|human|control|control (ssRNA)
RNA: GGGAGUUCUACAGUCCGACGAUCUGAGGAGACAUAACCCAGAGCCAAUGUUGCCAGAUUCACACCCUCCACAUGAAGCCAUAUGCCAUACUGCUCACAGAGUUCUUUCAAUCUCCCAAUCUUGUCUGUGUGUCCUACUGCUGCCAACAGAGGAUUGAGCAUCA
B20: 17503471_17513584_185_CDS_ENSG00000151552_ENST00000428702|human|control|control (ssRNA)
RNA: GGGAGUUCUACAGUCCGACGAUCCUUAAAGAGAGACUUGGAUUUGGCAUUGCCCCCGGCCCAUCCUCCAGCAACGCAAAGAAUUGCAUCCACCUUCUCUUCACCCAAGAGCUUUCCAACCUCAGCAGUCACCCAGUUGCGGGCCAACAGAGGAUUGAGCAUCA
B21: chr10:33190432:33190433:-_ENSG00000150093_ENST00000302278|hu_mus|hu_hu_hu_mus_True|1_98 (ssRNA)
RNA: GGGAGUUCUACAGUCCGACGAUCUACAUUUUCCAAACCUGCACAUGAAUAAAACCCUGGCCACAGAGCCCCAAAACUACCCUACUGUGACUAAGAUGCUGCUGCUGUGAGCUUGGUGUUGCAAAAUCCGCCUGAGUCAGUACUCAACAGAGGAUUGAGCAUCA
B22: chr10:33190432:33190433:-_ENSG00000150093_ENST00000302278|hu_mus|hu_hu_hu_mus_True|68_98 (ssRNA)
RNA: B21 RNA with C71U, A75G, C137A, A138G, U140A, A141U, C142U, U143C

Target: T1, UNK ZnF1-3
Test: nsRBNS (natural sequence RNA bind-n-seq); RBNS binding buffer (assumed for nsRBNS): 25 mM Tris pH 7.5, 150 mM KCl, 3 mM MgCl2, 0.01% Triton X-100, 500 ug/ml BSA, 20 U/ml SUPERase-In, 4 C; UNK is unkempt and MSI1 is Musashi-1; names of the RNAs are library labels; protein concentration not given here; high values mean tight binding

Compared with B1, B2 is higher in binding signal: 0.482 enrichment R for the first, 1.03 enrichment R for the second.

Compared with B3, B4 is lower in binding signal: 0.64 enrichment R for the first, 0.624 enrichment R for the second.

Compared with B5, B6 is lower in binding signal: 0.921 enrichment R for the first, 0.664 enrichment R for the second.

Compared with B7, B8 is lower in binding signal: 1.5 enrichment R for the first, 0.873 enrichment R for the second.

Compared with B9, B10 is higher in binding signal: 1.36 enrichment R for the first, 4.07 enrichment R for the second.

First: B11
Second: B12
The binding signal of the first is lower: 1.5 enrichment R for the first, 3.95 enrichment R for the second.

First: B13
Second: B14
The binding signal of the first is higher: 1.33 enrichment R for the first, 1.32 enrichment R for the second.

First: B15
Second: B16
The binding signal of the first is lower: 6.29 enrichment R for the first, 13.4 enrichment R for the second.

Compared with B17, B18 is higher in binding signal: 0.994 enrichment R for the first, 1.22 enrichment R for the second.

Compared with B19, B20 is lower in binding signal: 1.36 enrichment R for the first, 1.33 enrichment R for the second.

Compared with B21, B22 is lower in binding signal: 1.13 enrichment R for the first, 0.909 enrichment R for the second.
